Reference: the supplement of paper PMC10338343
± gives the standard deviation.

Columns and labels:
[1] = system: MILI (PIWIL2) piRISC loaded with piRNA #1 (26 nt); assay: pre-steady-state target cleavage rate (min^-1); guide: piRNA #1 5'p-UGAGGUAGUAGGUUGUAUAGUAUCCA; higher = faster piRNA-guided slicing of the target; details: auxiliary factor: 500 nM mouse GTSF1
Procedure, shortened: (§1)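 Active affinity-purified piRISC (1 nM) loaded with one synthetic guide was mixed with a transcribed, DNA-blocked target RNA library (0.1 nM), with or without 500 nM GTSF1 partner protein, in HEPES–potassium acetate buffer at 33 °C for 0–8 or 0–960 min. Uncleaved targets were sequenced, normalised to depth and to weakly complementary targets, and pooled across three trials, with k3 capped at 0.0001 min^-1. The pre-steady-state cleavage rate was determined with a burst-and-steady-state fit.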

[2] = system: EfPiwi piRISC loaded with piRNA #1 (26 nt); assay: pre-steady-state target cleavage rate (min^-1); auxiliary factor: 500 nM Ephydatia muelleri Gtsf1; guide: piRNA #1 5'p-UGAGGUAGUAGGUUGUAUAGUAUCCA; MIWI and MILI are mouse PIWI proteins and EfPiwi is from a freshwater sponge; tags in brackets are library labels; higher = faster piRNA-guided slicing of the target
Procedure, shortened: as §1

| Sequence | pre-steady-state target cleavage rate [1] | pre-steady-state target cleavage rate [2] |
| --- | --- | --- |
| GGAGAGGAUACUAAUACAACCUACUACCUCA | 0.147 ± 0.011 | 0.128 ± 0.048 |
| GGAGACCUUACUAUAACAACCUACUACCUCA | 0.134 ± 0.013 | 0.00893 ± 0.0047 |
| GGAGUGGUUACUAUACAUCCUACUACCUCA | 0.295 ± 0.014 | 0.00608 ± 0.0026 |
| GGAGACCAUACUAUACAACCUACUAGCACA | 0.0527 ± 0.018 | 0.00447 ± 0.0023 |
| GGAGAGGAUACUAUUCAACCUACUACCUCA | 0.178 ± 0.011 | 0.012 ± 0.0057 |
| GGAGAGGUUACUAUACAACCUACAACCUCA | 0.0663 ± 0.015 | 0.00313 ± 0.0018 |
| GGAGACGAUACUAUACAACCUUCUACCUCA | 0.0098 ± 0.0026 | 0.00729 ± 0.0029 |
| GGAGACGAUACUAUACAACCUACCUACCUCA | 0.131 ± 0.011 | 0.00485 ± 0.002 |
| GGAGACCUUACUAUCCAACCUACUACCUCA | 0.17 ± 0.018 | 0.0791 ± 0.034 |
| GGAGACCAUACUAUACAACCUACUAGGAGA [g6:g23:cont:t1A] | 0.00402 ± 0.0038 | 0.00788 ± 0.0042 |
| GGAGACGAAACUAUACAACCUUCUACCUCA | 0.00739 ± 0.0047 | 0.00751 ± 0.0034 |
| GGAGAGGAUGCUAUACAACCUACUACCUCA | 0.151 ± 0.018 | 0.00971 ± 0.006 |
| GGAGUGGAUACUAUACUACCUACUACCUGA | 0.104 ± 0.013 | 0.00352 ± 0.0018 |
| GGAGUGGAUACUAUUCAACCUUCUACCUCA | 0.00907 ± 0.0019 | 0.00433 ± 0.0025 |
| GGAGAGGAUACUAUACAUCCUACUACCUCA | 0.28 ± 0.023 | 0.0116 ± 0.0055 |
| GGAGUGGAUACUAUACAACCUACAUCCUCA | 0.00356 ± 0.0016 | 0.00282 ± 0.0012 |
| GGAGAGGAUACUAAACUACCUACUACCUCA | 0.167 ± 0.011 | 0.00323 ± 0.003 |
| GGAGACCUAAGUUUACAACCUACUACCUCA | 0.0168 ± 0.0041 | 0.00645 ± 0.0046 |
| GGAGACCUAUCUAUACAACGUACUACCACA | 0.0153 ± 0.0035 | 0.00343 ± 0.0031 |
| GGAGACCUUACGUAUACAACCUACUACCUCA | 0.0406 ± 0.0063 | 0.00861 ± 0.0055 |

| Sequence | pre-steady-state target cleavage rate [1] | pre-steady-state target cleavage rate [2] |
| --- | --- | --- |
| GGAGUGGAUACUAUACAACCUACUGCCUCA | 0.102 ± 0.0082 | 0.00835 ± 0.0028 |
| GGAGACCUAAAUAUACAACCUACUACCUCA | 0.0318 ± 0.0077 | 0.0102 ± 0.0046 |
| GGAGUGGUUACUAUACAACCUUCUACCUCA | 0.0099 ± 0.0024 | 0.00361 ± 0.0018 |
| GGAGUGGAUACUAUACAACCUAAUACCUCA | 0.0398 ± 0.0071 | 0.00389 ± 0.0016 |
| GGAGUGGAUAAUAUACAACCUACUACCUCA | 0.168 ± 0.011 | 0.0105 ± 0.0047 |
| GGAGUGGAUACAAUACAACCUUCUACCUCA | 0.0111 ± 0.0024 | 0.00456 ± 0.0022 |
| GGAGACCAAACUAUACAACCUACUACGUCA | 0.042 ± 0.015 | 0.00503 ± 0.0027 |
| GGAGACCAUACUAUACAUCCUAGUACCUCA | 0.0776 ± 0.018 | 0.00345 ± 0.0019 |
| GGAGACAAUACUAUACAACCUACUACCUCA | 0.253 ± 0.021 | 0.0606 ± 0.023 |
| GGAGACGAAACUAUACAACCUACUACGUCA | 0.0713 ± 0.022 | 0.00245 ± 0.0024 |
| GGAGUGGUUACUAUACAACCUAGUACCUCA | 0.0547 ± 0.01 | 0.00359 ± 0.0015 |
| GGAGACCAUUCUAUACAACCUACUACGUCA | 0.0404 ± 0.0088 | 0.0027 ± 0.0025 |
| GGAGUGGAUACAAUACAACCUAGUACCUCA | 0.0718 ± 0.013 | 0.00305 ± 0.0021 |
| GGAGACCAUACUAGUACAACCUACUACCUCA | 0.089 ± 0.011 | 0.00796 ± 0.0044 |
| GGAGACCUUACUAUACAACUUACUACCUCA | 0.0242 ± 0.0054 | 0.00902 ± 0.0051 |
| GGAGACGAUACUAUACAAGCUACUACCACA | 0.311 ± 0.016 | 0.00387 ± 0.0017 |
| GGAGACGAUACAUACAACCUACUACCUCA | 0.158 ± 0.019 | 0.00551 ± 0.0028 |
| GGAGACCUAACUAUACAACCUACUACCUA | 0.0998 ± 0.021 | 0.0706 ± 0.025 |
| GGAGAGGAUACUAACAACCUACUACCUCA | 0.181 ± 0.013 | 0.00812 ± 0.0046 |
| GGAGACGAUUCUAAACAACCUACUACCUCA | 0.168 ± 0.012 | 0.00926 ± 0.0045 |

| Sequence | pre-steady-state target cleavage rate [1] | pre-steady-state target cleavage rate [2] |
| --- | --- | --- |
| GGAGUGGAUACUAUAAAACCUACUACCUCA | 0.161 ± 0.0081 | 0.00522 ± 0.0025 |
| GGAGACCAUACUAUACAACGUACAACCUCA | 0.0214 ± 0.0035 | 0.00296 ± 0.0025 |
| GGAGACCUAUCUAUACUACCUACUACCUCA | 0.0815 ± 0.01 | 0.00437 ± 0.0031 |
| GGAGUGGUUACUAUACAACCUACUACCACA | 0.0961 ± 0.0098 | 0.00384 ± 0.0022 |
| GGAGUGGAUACUAUACAACGUACUAGCUCA | 0.0104 ± 0.0027 | 0.00412 ± 0.0023 |
| GGAGACCAAACUAUACAACCUACAACCUCA | 0.12 ± 0.035 | 0.008 ± 0.0041 |
| GGAGACGAUACUAUAGCAACCUACUACCUCA | 0.162 ± 0.013 | 0.00432 ± 0.0027 |
| GGAGACCUUACUAUACAACCUACUCCCUCA | 0.0992 ± 0.015 | 0.00342 ± 0.0031 |
| GGAGACGAUACUAUUCAACCUACUACGUCA | 0.0915 ± 0.011 | 0.00311 ± 0.0016 |
| GGAGACCAUACUAUACAACCUUCUUCCUCA | 0.00848 ± 0.0038 | 0.00613 ± 0.0044 |
| GGAGAGGAUACUAUACAACAUACUACCUCA | 0.0488 ± 0.0058 | 0.0063 ± 0.0023 |
| GGAGAGGAUACUACUACAACCUACUACCUCA | 0.15 ± 0.016 | 0.00619 ± 0.0042 |
| GGAGAGCAUACUAUACAACCAACUACCUCA | 0.00634 ± 0.0024 | 0.00434 ± 0.0022 |
| GGAGUGGAUACUAUAGAUCCUACUACCUCA | 0.251 ± 0.015 | 0.0045 ± 0.0029 |
| GGAGAGGAUACUAUACAACUUACUACCUCA | 0.0186 ± 0.0027 | 0.0083 ± 0.0042 |
| GGAGACCAUACUAUACAUCCUACUACCACA | 0.279 ± 0.028 | 0.00302 ± 0.0024 |
| GGAGUGGAUACAAUACAACCUACUAGCUCA | 0.0614 ± 0.0087 | 0.00216 ± 0.0014 |
| GGAGUGGAUUGUAUACAACCUACUACCUCA | 0.151 ± 0.0098 | 0.00594 ± 0.0037 |
| GGAGACGUUACUAUACAACCUACUAGCUCA | 0.0954 ± 0.016 | 0.0029 ± 0.0017 |
| GGAGUGGAUACUAUACAUCCUACUAGCUCA | 0.0444 ± 0.0086 | 0.00367 ± 0.0024 |
